Hit rate of the full screen: of about 310,000 compounds, about 14,000 (4.5%) showed an effect of 50% or more. The effect is printed as a negative number. This is one part of a sample in which strong results are shown more often than they occur.
Molecular target: human ether-à-go-go-related gene (hERG) potassium channel (human, UniProt Q12809)
Experiment: primary screen, population patch clamp on CHO cells stably expressing hERG; higher = less effect of the substance
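Also: peak tail current of the secondary pulse compared with the same well before compound.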

Chain of human ether-à-go-go-related gene (hERG) potassium channel (Q12809 whole entry, looked up): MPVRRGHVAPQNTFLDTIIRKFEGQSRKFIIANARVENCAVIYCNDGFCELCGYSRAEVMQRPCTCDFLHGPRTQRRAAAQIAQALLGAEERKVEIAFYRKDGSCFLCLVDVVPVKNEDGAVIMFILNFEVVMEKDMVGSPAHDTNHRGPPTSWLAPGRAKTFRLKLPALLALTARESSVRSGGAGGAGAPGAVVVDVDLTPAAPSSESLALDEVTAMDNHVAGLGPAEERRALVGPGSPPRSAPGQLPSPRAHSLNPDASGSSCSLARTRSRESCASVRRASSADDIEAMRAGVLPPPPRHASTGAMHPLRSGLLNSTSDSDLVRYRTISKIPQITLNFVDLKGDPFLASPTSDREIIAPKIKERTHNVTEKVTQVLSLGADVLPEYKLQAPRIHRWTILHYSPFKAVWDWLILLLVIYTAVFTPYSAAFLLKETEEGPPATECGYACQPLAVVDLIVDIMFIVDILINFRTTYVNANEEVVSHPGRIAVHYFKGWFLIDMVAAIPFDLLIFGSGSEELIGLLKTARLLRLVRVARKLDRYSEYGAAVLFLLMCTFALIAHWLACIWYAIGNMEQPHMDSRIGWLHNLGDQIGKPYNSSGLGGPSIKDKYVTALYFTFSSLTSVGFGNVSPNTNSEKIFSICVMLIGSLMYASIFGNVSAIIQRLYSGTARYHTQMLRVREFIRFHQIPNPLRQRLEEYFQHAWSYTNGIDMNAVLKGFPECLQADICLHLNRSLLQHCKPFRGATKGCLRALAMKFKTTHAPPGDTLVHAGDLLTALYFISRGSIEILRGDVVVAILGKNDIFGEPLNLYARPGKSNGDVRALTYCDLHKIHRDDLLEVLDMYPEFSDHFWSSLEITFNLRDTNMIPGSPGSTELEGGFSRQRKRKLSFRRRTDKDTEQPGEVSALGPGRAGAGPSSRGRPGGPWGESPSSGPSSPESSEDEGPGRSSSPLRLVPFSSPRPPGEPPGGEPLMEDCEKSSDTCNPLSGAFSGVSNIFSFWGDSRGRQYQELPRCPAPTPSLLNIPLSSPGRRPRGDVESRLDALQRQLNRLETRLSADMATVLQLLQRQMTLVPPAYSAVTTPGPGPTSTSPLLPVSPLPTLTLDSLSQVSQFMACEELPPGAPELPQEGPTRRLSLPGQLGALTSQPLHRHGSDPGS

Row | Compound | hERG current change (%, negative = inhibition) at 10uM [%]
1 | CCOc1ccc2nc(C)cc(Nc3ccc(N4CCOCC4)cc3)c2c1.Cl | -73
2 | COc1cccc(Cn2nnc(C(=O)Nc3cc(C)ccc3OC)c2N)c1 | 8.11
3 | Cc1c(C(=O)NCc2ccccc2CN2CCCC2)oc2ccc(F)cc12 | -74
4 | COc1c(C)cc(C(=O)C2CCCN(Cc3cnc(N4CCOCC4)s3)C2)cc1C (stereo not drawn) | -8.64
5 | Cc1ccc2oc(C(=O)NCC(c3ccco3)N3CCCC3)c(C)c2c1 (stereo not drawn) | -33.8
6 | Cc1cc2c(C)nc(Cc3ccccc3)nc2o1 | 14.7
7 | O=C(c1ccccc1F)N1CCN(c2ccccn2)CC1 | 4.54
8 | O=C(CN1CCN(c2ccccn2)CC1)Nc1ccccc1 | -9.4
9 | COc1ccc([N+](=O)[O-])cc1N(CC(O)CN(C)C)S(=O)(=O)c1ccccc1 (stereo not drawn) | 5.54
10 | N=c1c2c(ncn1Cc1ccco1)Oc1cc(O)ccc1C2c1ccccc1 (stereo not drawn) | -74.1
11 | Cc1nc2c(o1)CCc1ccccc1C2N1CCN(C)CC1.O=C([O-])/C=C\C(=O)[O-] (stereo not drawn) | 12.4
12 | c1csc(-c2nnc(NC3CCCCC3)c3ccccc23)c1 | -75.4
13 | CC1(C)CC2CC(C)(CN2C(=O)COC(=O)c2cccc(O)c2)C1 (stereo not drawn) | 6.76
14 | CC(C)c1csc(CN2CCCC(CCC(=O)NCc3ccccc3F)C2)n1 (stereo not drawn) | -34.3
15 | Cn1c(=O)oc2cc(S(=O)(=O)CCC(=O)N3CCN(c4ccccc4F)CC3)ccc21 | 1.03
16 | Cc1cc(C)nc(SC(C)CNS(=O)(=O)c2ccccc2)n1 (stereo not drawn) | 0.485
17 | CC(C)C(NC(=O)C1CCCCC1)C(=O)NCc1ccccn1 (stereo not drawn) | 9.17
18 | CCN(CC)C(=O)c1c[nH]c2ccc(S(=O)(=O)Nc3cc(C)cc(C)c3)cc2c1=O | -0.741
19 | O=C(c1nc2ccccn2c1CN1CCC(Cc2ccccc2)CC1)N1CCCC1 | -70.7
20 | COc1ccc(CCNC(=O)c2cc(S(=O)(=O)N(C)c3ccccc3)ccc2Cl)cc1 | -16.6
21 | CCCCNC(=O)/C(=C\c1ccc([N+](=O)[O-])o1)NC(=O)c1ccccc1 | -39.8
22 | COc1ccc(C2CC(c3cccs3)=NN2c2ccc(F)cc2)cc1OC (stereo not drawn) | 26.6
23 | Cc1ccc(NC(=O)C2CCN(S(=O)(=O)c3ccc4c(c3)NC(=O)C(C)S4)CC2)c(C)c1 (stereo not drawn) | -3.06

Row | Compound | hERG current change (%, negative = inhibition) at 10uM [%]
24 | COc1ccc(N(C)C(=O)c2cc3c(s2)-c2ccccc2S(=O)(=O)C3)cc1 | -39.9
25 | CCOC(=O)c1c(NC(=O)c2cccnc2)sc(C(C)=O)c1C | -5.09
26 | CC1CCN(C(=S)SCc2nc(N)nc(Nc3ccccc3)n2)CC1 | -2.72
27 | Cc1ccc(C(=O)OCC(=O)c2ccc(CC(=O)N3CCOCC3)s2)cc1C | -31.2
28 | O=C(O)c1nn(-c2ccccc2)nc1-c1nn(-c2ccccc2)nc1C(=O)O | 19.7
29 | CC(=O)c1cccc(NC(=O)CSc2ccc(-c3ccco3)nn2)c1 | 1.79
30 | Cc1cc(=O)cc(C)n1-c1ccc(Br)cc1 | 12.1
31 | Cc1ccc(-c2c(C#N)c(N)n(-c3ccccc3)c(=O)c2C#N)cc1 | 20.3
32 | Cc1ccc(Nc2nnc(SCC(=O)Nc3ccccc3[N+](=O)[O-])s2)cc1 | 7.88
33 | COc1ccc2[nH]cc(CCNC(=O)c3ccco3)c2c1 | 12.3
34 | CCN1CCN(c2nc(Nc3ccccc3F)nc(N)c2[N+](=O)[O-])CC1 | -56.6
35 | O=C1NC(=O)C2(Cc3ccccc3N3CCCC32)C(=O)N1c1cccc(Cl)c1 (stereo not drawn) | -18.1
36 | CCOC(=O)N1C2=NC(C(=O)OC)=C(C(=O)OC)[C@@H]3N(C)c4ccc(OC)cc4[C@]23C[C@H]1C(=O)OC | 6.52
37 | COCCCNC(=O)c1ccc2nc3ccccc3c(=O)n2c1 | 14.7
38 | CC(=O)N(C)c1ccc(NC(=S)Nc2cccc3ccccc23)cc1 | 3.38
39 | COc1cc(NC(=O)CN2CCN(S(=O)(=O)/C=C/c3ccccc3)CC2)cc(OC)c1OC | -14.8
40 | C#C[C@]1(O)CC[C@H]2[C@@H]3CCC4=Cc5nc6nc7ccccc7n6cc5C[C@]4(C)[C@H]3CC[C@@]21C | -56.8
41 | CNCC(O)CN1CCN(c2ccccc2OC)CC1.Cl (stereo not drawn) | 12.7
42 | CCNC(=O)NC(=O)CN(C)c1ccccc1 | 10.5
43 | C=C(C)CN1CCN(S(=O)(=O)c2ccc(C)c(N(C)S(=O)(=O)c3ccc(C)cc3)c2C)CC1 | -2.33
44 | CCOC(=O)N1CCC(NC(=O)c2ccc3c(=O)n4c(nc3c2)CCCC4)CC1 | 12
45 | O=C(Nc1cccc2ccccc12)NC1CCCCC1O (stereo not drawn) | 0.227
46 | CC(C)CN(C(=O)CN(C)C(=O)Cc1ccccc1Cl)c1c(N)n(CC(C)C)c(=O)[nH]c1=O | 20.7

Row | Compound | hERG current change (%, negative = inhibition) at 10uM [%]
47 | COc1ccc(C(=O)C2CCCN(Cc3c[nH]c4ccccc34)C2)c(OC)c1 (stereo not drawn) | -70.8
48 | CCN(CC)C(=O)N1CCN(c2c([N+](=O)[O-])c(=O)oc3ccccc23)CC1 | -25.7
49 | CCOC(=O)N1CCc2c(sc3nc(SC(C)C)n(N)c(=O)c23)C1 | -20.9
50 | O=C1CCCC2=C1C(c1ccncc1)c1c(nc(SCc3ccccc3)[nH]c1=O)N2 (stereo not drawn) | 17.7
51 | Cc1cc(SCC(=O)NN)c2cc(Br)ccc2n1 | -1.57
52 | CC1CCC(C(C)C)C(OC(=O)C[n+]2cc(-c3ccc(Cl)cc3)n3c2CCC3)C1.[Cl-] (stereo not drawn) | -77.1
53 | Cc1ccc2nc(CSc3nnc(Nc4ccccc4C)s3)cc(=O)n2c1 | -43
54 | COc1ccc(CN(C)CC(O)COC(c2ccc(OC)cc2)c2ccc(OC)cc2)cc1 (stereo not drawn) | -77.2
55 | CS(=O)(=O)Nc1ccc(C2=NN(C(=O)c3ccccc3)C(c3cccs3)C2)cc1 (stereo not drawn) | -59.6
56 | O=C(N/N=C/c1ccco1)c1ccccc1OCc1ccc(Br)cc1 | -8.69
57 | COc1ccc(C(=O)Nc2ccccc2C(=O)N2CCCCCC2)cc1OC | -10.5
58 | COc1cccc(CN(CC(=O)NCc2ccc(F)cc2)C(=O)c2ccco2)c1 | -39.2
59 | CC(Cc1ccccc1)[n+]1cc(/N=C(\[O-])Nc2ccccc2)on1 (stereo not drawn) | -17.4
60 | COc1ccc(OC)c(S(=O)(=O)n2ccnc2C)c1 | 0.0552
61 | O=C(NCC(O)COc1ccc([N+](=O)[O-])cc1)c1ccccc1 (stereo not drawn) | -40.4
62 | CCN(CC)S(=O)(=O)c1cccc(NC(=O)CNC2CCCCCC2)c1.O=C(O)C(=O)O | -60.8
63 | CCOc1ccccc1NC(=O)CCNS(=O)(=O)c1ccccc1 | 17.6
64 | Cn1nc(C(=O)NCC2CCCO2)c2ccccc2c1=O (stereo not drawn) | -3
65 | CCN(CC)CC(=O)NN=C(c1ccccc1)c1ccccc1 | -77.6
66 | C/C(=N\NC(=O)CN1CCN(Cc2ccccc2)CC1)c1ccncc1 | -35.8
67 | Cc1ccc2c(c1)NC(=O)C(CC(=O)NCCN(C)C)O2 (stereo not drawn) | -2.42
68 | O=C(CCCC(=O)N(CC(=O)NC1CCCC1)c1ccc(F)c(Cl)c1)Nc1ccccn1 | -9.24
69 | CCNc1nc(NCC)nc(SCCOC(=O)Nc2ccccc2)n1 | -71

Row | Compound | hERG current change (%, negative = inhibition) at 10uM [%]
70 | CCOC(=O)CSc1nnc(-c2cc(OC)c(OC)c(OC)c2)o1 | 12.1
71 | O=C(c1ccsc1)N1CCCC(N2CCN(c3cccc(C(F)(F)F)c3)CC2)C1 (stereo not drawn) | -64.2
72 | Cc1cc(N2CCN(Cc3nc(-c4ccc(F)cc4)oc3C)CC2)cc(C)n1 | -53.8
73 | O=S(=O)(Cc1ccccc1)Nc1cccc(F)c1 | 15.2
74 | CC(=O)c1ccc(NC(=O)C2=CC(c3ccco3)=NS(=O)(=O)N2C)cc1 | -7.75
75 | CCCCN(CC)C(=S)Nc1ccc2nc3n(c(=O)c2c1)CCCCC3 | -59
76 | CCN(Cc1ccncc1)Cc1ccc(OC)cc1OC.O=C(O)C(=O)O | -51.4
77 | COc1ccc2c(Cl)c(-c3nnc4n3CCCCC4)sc2c1 | -51.2
78 | COC(=O)CN1CCN(C(=O)c2ccco2)CC1 | 10
79 | Cc1nn(CCO)c2nc(-c3cccs3)cc(C(F)(F)F)c12 | 2.32
80 | CC(=O)N1CCN(c2ccc(NC(=O)c3ccc(N4CCCC4)c([N+](=O)[O-])c3)cc2Cl)CC1 | -12.4
81 | CC(=O)c1ccc(N2CCN(C(=O)COc3ccccc3F)CC2)c(F)c1 | -39.7
82 | O=C(COc1ccc(Cl)cc1)Nc1ccc(N2CCN(C(=O)c3ccco3)CC2)cc1 | -21.1
83 | O=C(NNC(=O)C1COc2ccccc2O1)c1cccc([N+](=O)[O-])c1 (stereo not drawn) | -7.35
84 | c1ccc(-c2csc3ncnc(NCCCN4CCOCC4)c23)cc1 | -13.2
85 | N#CC(C#N)=C1C=CC=CN1/C(=C\c1ccco1)C(=O)c1ccc(Cl)cc1 | -36
86 | Cc1oc(-c2cccc(F)c2)nc1CN1CCCCC1CCc1ccccn1 (stereo not drawn) | -91.5
87 | Cc1nn(-c2ccccc2)c(N2CCCC2)c1/C=N/NC(=O)c1cc2ccccc2cc1O | -55.5
88 | O=c1[nH]c2ccc(Cl)cc2c(-c2ccccc2)c1N1CCN(c2ccccn2)CC1 | 6.61
89 | CCOC(=O)C1(Cc2ccccc2)CCCN(Cc2cccc(C(C)=O)c2)C1 (stereo not drawn) | -2.24
90 | CCOc1ccc(-c2c(C)n([O-])c3c([n+]2=O)CCCCC3)cc1 | 17.4

From article PMC4336329 (PLoS ONE, 2015)
